The source of these data is PubChem BioAssay (Tox21).

The nature of test [1]: qHTS assay to identify small molecule agonists of the peroxisome proliferator-activated receptor delta (PPARd) signaling pathway - cell viability counter screen (AID 743211). Further: nearly all actives have a fitted effect of over 55% in size. Further: potency means the concentration at half of the fitted maximal effect. The following applies: PPARd-bla HEK293H viability, CellTiter-Glo luminescence, 17 h; series mostly up to 62.6 µM. In a few lines: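 Tox21 library compounds, delivered in DMSO, were incubated 17 h with PPARd-bla HEK293H cells; cytotoxicity was taken from CellTiter-Glo luminescence read 30 min after reagent addition.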
Background: qHTS replaces the single test concentration by a dilution series.

Test [2] can be described thus: qHTS assay to identify small molecule antagonists of the peroxisome proliferator-activated receptor delta (PPARd) signaling pathway - cell viability counter screen (AID 743213). Further: nearly all actives have a fitted effect of over 50% in size. Further: potency means the concentration at half of the fitted maximal effect. The following applies: PPARd-bla HEK293H viability, CellTiter-Glo luminescence, 17 h; series mostly up to 62 µM. In a few lines: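 HEK293H cells with the PPARd UAS-bla reporter, co-treated 17 h at 37 C with compounds and L165041 (300 nM final), were lysed with CellTiter-Glo. Luminescence indicated viable cell content.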

For test [3], the target named is Bile acid receptor (Homo sapiens) (UniProt Q96RI1). The experiment in a line: qHTS assay to identify small molecule antagonists of the farnesoid-X-receptor (FXR) signaling pathway (AID 743217; active means well fitted inhibition curve with a large enough effect in the signal ratio in the repeat runs, not every such curve was filed as active; the % refers to the signal ratio). The note with it: HEK293T FXR-UAS-bla, beta-lactamase ratio, CDCA-stimulated, 16 h; series mostly up to 62.6 µM. Summed up:
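Test compounds are pin-transferred onto FXR-bla HEK 293T cells, then chenodeoxycholic acid is added at 50 uM final. After 16 h at 37 °C, LiveBLAzer B/G substrate is applied for 2 h at room temperature and fluorescence read.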

Test [4] in a line: qHTS assay to identify small molecule agonists of the farnesoid-X-receptor (FXR) signaling pathway - cell viability counter screen (AID 743218). Further: nearly all actives have a fitted effect of over 45% in size. Further: potency means the concentration at half of the fitted maximal effect. The following applies: FXR-bla HEK293T viability, CellTiter-Glo luminescence, 16 h; series mostly up to 62.6 µM. In a few lines:
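Quantitative HTS counter screen measuring ATP-based viability via CellTiter-Glo luminescence in HEK 293T cells carrying a UAS-driven beta-lactamase reporter, after 16 h compound exposure at 37 C.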

Test [5] has as its target Bile acid receptor (Homo sapiens) (UniProt Q96RI1). Put plainly: qHTS assay to identify small molecule agonists of the farnesoid-X-receptor (FXR) signaling pathway (AID 743220; active means well fitted activation curve with a large enough effect in the signal ratio in the repeat runs, not every such curve was filed as active; the % refers to the signal ratio). The following applies: HEK293T FXR-UAS-bla, beta-lactamase FRET ratio, 16 h; series mostly up to 62.6 µM. Summed up:
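FXR-UAS-bla HEK 293T cells carrying a UAS-driven beta-lactamase reporter were plated for 5 h at 37C/5% CO2, then exposed to DMSO-dissolved Tox21 10K compounds for 16 h at 37C. A LiveBLAzer B/G FRET substrate was loaded for 2 h at room temperature before fluorescence reading.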

The nature of test [6]: qHTS assay to identify small molecule antagonists of the farnesoid-X-receptor (FXR) signaling pathway - cell viability counter screen (AID 743221; active means well fitted cell-killing curve with a large enough effect in the repeat runs, not every such curve was filed as active; further: nearly all actives have a fitted effect of over 50% in size; further: potency means the concentration at half of the fitted maximal effect). The note with it: FXR-bla HEK293T viability, CellTiter-Glo luminescence, 16 h; series mostly up to 62.6 µM. In a few lines:
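Cytotoxicity is taken from ATP luminescence (CellTiter-Glo, 30 min, room temperature) in FXR-bla HEK 293T cells previously incubated 16 h at 37 C with compound and chenodeoxycholic acid at 50 uM final.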

Test [7] concerns the target Vitamin D3 receptor (Homo sapiens) (UniProt P11473). The experiment in a line: qHTS assay to identify small molecule agonists of the vitamin D receptor (VDR) signaling pathway (AID 743222; calls by dose curve). The note with it: HEK293T VDR-UAS-bla, beta-lactamase FRET ratio, 16 h; series mostly up to 63.5 µM. Summed up:
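Tox21 cell reporter format: VDR-bla line, 16 h compound exposure in 5% CO2 at 37C, then fluorescence intensity after 2 h with LiveBLAzer B/G FRET substrate.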

For test [8] the target is unchanged. The experiment in a line: qHTS assay to identify small molecule antagonists of the vitamin D receptor (VDR) signaling pathway (AID 743223; active means well fitted inhibition curve with a large enough effect in the signal ratio in the repeat runs, not every such curve was filed as active; the % refers to the signal ratio). The following applies: VDR-UAS-bla HEK293T, beta-lactamase FRET ratio, 16 h; series mostly up to 61 µM. Summed up:
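Quantitative HTS in VDR-bla reporter cells stimulated with 1alpha,25-dihydroxyvitamin D3, 3 nM final. Compound exposure 16 h, 37C, 5% CO2. Read-out: beta-lactamase FRET substrate fluorescence, 2 h RT.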

Test [9] deals with Peroxisome proliferator-activated receptor delta (Homo sapiens) (UniProt Q03181). The experiment in a line: qHTS assay to identify small molecule antagonists of the peroxisome proliferator-activated receptor delta (PPARd) signaling pathway (AID 743215; active means well fitted inhibition curve with a large enough effect in the signal ratio in the repeat runs, not every such curve was filed as active; the % refers to the signal ratio;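 further: cells stimulated with agonist L165041 at 300 nM final during compound exposure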; further: potency means the concentration at half of the fitted maximal effect). The note with it: HEK293H PPARd-UAS-bla, beta-lactamase FRET ratio, antagonist, 17 h; series mostly up to 62 µM. In a few lines: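 Here, a reporter line (HEK293H, beta-lactamase under a UAS) measures PPARd signaling. Compounds are tested against agonist L165041 at 300 nM final concentration over 17 h at 37 C, with fluorescence read after substrate.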

The target is the same in test [10]. The experiment in a line: qHTS assay to identify small molecule agonists of the peroxisome proliferator-activated receptor delta (PPARd) signaling pathway (AID 743212; calls by dose curve). The note with it: HEK293H PPARd-UAS-bla, beta-lactamase FRET ratio, 17 h; series mostly up to 62.6 µM. Summed up:
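Read-out: beta-lactamase FRET fluorescence after 2 h room-temperature incubation with LiveBLAzer B/G substrate. Cells were HEK293H carrying a UAS-bla reporter for PPARd, treated at 37 C with DMSO-dissolved compounds.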

Several values for one entry are separate records, joined by “and”; a condition that tells them apart may be missing. Equal entries are not always repeated. Results filed as inconclusive are left out. Activity calls are given as the source filed them. Unless noted, the call rests on the fitted dose curve; in most records, active means well fitted curve in the direction sought with a large enough effect in the repeat runs; inconclusive means weak or mixed curves; inactive means no such curve, though single readings can be large; an effect the other way counts as inactive or inconclusive.

Chain of Vitamin D3 receptor (Homo sapiens) (P11473 whole entry, looked up): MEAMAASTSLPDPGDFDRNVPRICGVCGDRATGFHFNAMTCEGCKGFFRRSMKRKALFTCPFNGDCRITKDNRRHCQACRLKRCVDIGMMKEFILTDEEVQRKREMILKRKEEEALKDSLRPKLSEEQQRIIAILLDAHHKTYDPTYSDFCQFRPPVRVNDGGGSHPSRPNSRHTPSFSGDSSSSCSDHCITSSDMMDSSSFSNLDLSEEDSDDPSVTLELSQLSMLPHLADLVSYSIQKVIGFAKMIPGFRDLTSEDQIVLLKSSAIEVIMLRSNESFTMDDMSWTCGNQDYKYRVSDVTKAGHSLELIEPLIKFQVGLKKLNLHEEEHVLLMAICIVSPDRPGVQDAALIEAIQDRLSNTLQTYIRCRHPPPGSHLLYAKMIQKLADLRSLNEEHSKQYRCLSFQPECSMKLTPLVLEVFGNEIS
Chain of Bile acid receptor (Homo sapiens) (Q96RI1 whole entry, looked up): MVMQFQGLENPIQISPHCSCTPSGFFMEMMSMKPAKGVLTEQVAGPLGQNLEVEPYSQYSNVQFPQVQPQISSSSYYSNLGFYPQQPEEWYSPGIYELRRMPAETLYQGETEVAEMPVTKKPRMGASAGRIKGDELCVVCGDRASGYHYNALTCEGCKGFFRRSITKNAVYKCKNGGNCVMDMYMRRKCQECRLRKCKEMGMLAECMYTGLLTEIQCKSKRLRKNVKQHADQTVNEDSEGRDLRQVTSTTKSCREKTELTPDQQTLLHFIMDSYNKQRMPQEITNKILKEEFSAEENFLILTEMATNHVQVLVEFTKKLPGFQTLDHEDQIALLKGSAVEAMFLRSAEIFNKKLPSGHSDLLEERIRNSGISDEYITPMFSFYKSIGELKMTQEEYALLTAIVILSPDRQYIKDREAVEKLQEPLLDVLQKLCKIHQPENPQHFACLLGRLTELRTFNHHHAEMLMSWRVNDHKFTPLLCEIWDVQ
Chain of Peroxisome proliferator-activated receptor delta (Homo sapiens) (Q03181 whole entry, looked up): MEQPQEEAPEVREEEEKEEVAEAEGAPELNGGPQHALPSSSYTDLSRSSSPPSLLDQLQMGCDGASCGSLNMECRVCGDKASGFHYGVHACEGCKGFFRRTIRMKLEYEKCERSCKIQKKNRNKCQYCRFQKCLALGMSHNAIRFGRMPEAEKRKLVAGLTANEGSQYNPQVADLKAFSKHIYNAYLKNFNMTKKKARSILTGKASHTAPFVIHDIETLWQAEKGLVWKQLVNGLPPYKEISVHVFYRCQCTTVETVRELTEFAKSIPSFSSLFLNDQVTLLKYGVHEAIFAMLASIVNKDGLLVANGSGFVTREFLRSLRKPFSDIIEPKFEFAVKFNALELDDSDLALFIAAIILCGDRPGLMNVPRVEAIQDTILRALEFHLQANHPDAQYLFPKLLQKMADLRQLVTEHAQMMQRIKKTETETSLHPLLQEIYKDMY

For the compound `CCCBr`, the Potency entry in [1], in test [2], in [3], in [4], in [6] and in [8] was “inactive” throughout. Moreover, the outcome in test [5] and in [7] was inactive.

Consider `C=CCOC(=O)C(C)(C)OC(=O)c1cc(-n2c(=O)cc(C(F)(F)F)n(C)c2=O)ccc1Cl`, for which the Potency entry in test [1], in test [2], in [9] and in [4] was “inactive” in each case.

As to `COc1ccc(C(O)(c2cncnc2)C2CC2)cc1` (configuration not stated), the Potency entry in [1], in [2], in [3], in [4] and in test [6] was “inactive” each time. For the same compound, the result in test [5] and in test [7] was inactive.

With `CCOC(C(=O)OCCN(C)C)(c1ccccc1)c1ccccc1`, the Potency result in test [1], in test [2], in test [3], in test [6] and in test [8] was “inactive” in each case. Further, the outcome in [5] was inactive.

As for `O=C1c2ccccc2C(=O)N1SC(Cl)(Cl)Cl`, the Potency in [1] was 38.3 µM (active) and 6.92 µM (active); in test [2] it was 21.6 µM (active) and 5.49 µM (active); in test [9] it was 19.5 µM (active); in [4] it was 34.7 µM (active). For the same compound, the outcome in test [5] was inactive.

With `C#C[C@]1(O)CC[C@H]2[C@@H]3CCC4=CC(=O)CCC4=C3C=C[C@@]21CC`, the Potency entry in [1] and in test [2] was “inactive” each time.

For the compound `Clc1ccccc1`, the Potency entry in test [1], in [4] and in test [6] was “inactive” each time. Also, the outcome in test [10] and in test [7] was inactive.

As to `CCCC(C)(COC(N)=O)COC(=O)NC(C)C` (configuration not stated), the Potency entry in test [1], in [2], in test [4], in test [6] and in [8] was “inactive” in each case.

Turning to `O=C(Cc1ccccc1)c1ccccc1`, the Potency entry in test [1], in test [3], in test [4], in test [6] and in test [8] was “inactive” in each case. Moreover, the result in test [10], in test [5] and in test [7] was inactive.

Take `CC(C)(C)c1ccc(CCOc2ncnc3ccccc23)cc1`: the Potency result in test [1], in test [2], in test [3], in [4], in test [6] and in [8] was “inactive” each time. Also, the outcome in test [5] and in test [7] was inactive.

`Clc1ccc(Cl)c(Cl)c1`: the Potency result in [1], in test [2], in test [4], in [6] and in [8] was “inactive” each time. Further, in [7], the result was inactive.

As to `C=CC(C)(CCC=C(C)C)OC(=O)c1ccccc1N` (configuration not stated), the Potency entry in test [1], in [2], in test [4], in test [6] and in [8] was “inactive” in each case. Besides, the result in test [7] was inactive.

On to `CCC(C)Cl` (configuration not stated), for which the Potency entry in test [1], in [2], in test [4], in test [6] and in test [8] was “inactive” in each case.

For the compound `CN1CC[C@]23c4c5ccc(O)c4O[C@H]2[C@@H](O)CC[C@H]3[C@H]1C5`, the Potency entry in [1], in [2], in test [4], in [6] and in [8] was “inactive” in each case. Also, in test [7], the outcome was inactive.

On to `CCCCC1C(=O)NC(=O)N(C2CCCCC2)C1=O` (configuration not stated), for which the Potency result in test [1], in test [2], in [3], in test [6] and in [8] was “inactive” in each case. In addition, the result in test [5] was inactive.

In the case of `O=C(NCNC(=O)NC1C(=O)NC(=O)N1CO)NC1C(=O)NC(=O)N1CO` (configuration not stated), the Potency entry in test [1], in test [3], in test [4] and in test [6] was “inactive” throughout. For the same compound, the result in test [10] and in test [5] was inactive.

Regarding `O=C(O)COc1cc(Cl)c(Cl)cc1Cl`, the Potency result in [1], in test [2], in test [9], in test [3], in [4] and in test [6] was “inactive” each time. Moreover, in test [8], the Potency entry was “inactive”. The result in test [5] and in [7] was inactive.

As for `CCOC(=O)NC(O)C(Cl)(Cl)Cl` (configuration not stated), the Potency result in test [1], in test [2], in test [3], in [4] and in [6] was “inactive” in each case. Moreover, the result in test [5] was inactive.

As to `O=C(O)C(F)(F)C(F)(F)C(F)(F)C(F)(F)C(F)(F)C(F)(F)C(F)(F)C(F)(F)F`, the Potency entry in test [1], in test [2], in [3], in test [6] and in [8] was “inactive” in each case. For the same compound, the result in test [5] and in test [7] was inactive.

Regarding `CC(C)CCCCCCCOC(=O)c1ccccc1C(=O)OCCCCCCCC(C)C`, the Potency entry in test [1], in [2], in [3], in test [6] and in test [8] was “inactive” throughout. The outcome in [5] and in test [7] was inactive.

As for `CN1C[C@H](C(=O)N[C@]2(C)O[C@@]3(O)[C@@H]4CCCN4C(=O)[C@H](Cc4ccccc4)N3C2=O)C=C2c3cccc4[nH]cc(c34)C[C@H]21`, the Potency result in test [1], in [2], in [4] and in test [6] was “inactive” in each case. In addition, the result in [5] was inactive.

Take `c1ccc2c(c1)-c1cccc3cccc-2c13`: the Potency result in [1], in test [2], in [4], in test [6] and in test [8] was “inactive” throughout. Further, the result in test [7] was inactive.

As to `OC[P+](CO)(CO)CO`, the Potency result in test [1], in test [4], in test [6] and in test [8] was “inactive” each time. The outcome in [10] and in test [7] was inactive.

Regarding `O=C(O)C(F)(F)C(F)(F)C(F)(F)C(F)(F)C(F)(F)F`, the Potency result in [1], in test [2], in test [9], in [4], in test [6] and in [8] was “inactive” each time. In addition, the result in [7] was inactive.

For `CCCCCCCCCCCC[N+](C)(C)CCOc1ccccc1`, the Potency is 13.8 µM (active) and 11.9 µM (active) in [1]; 17.4 µM (active) in [2]; 24.6 µM (active) in test [4]; 49 µM (active) in [6]. For the same compound, in test [7], the result was inactive.

Consider `CCOP(=S)(S)OCC`, for which the Potency result in test [1], in test [2], in [9], in test [3], in [4] and in test [6] was “inactive” in each case. In addition, the Potency entry in test [8] is “inactive”. Moreover, the outcome in test [5] and in [7] was inactive.

With `CCCC[P+](CC)(CCCC)CCCC` (tested in a mixture with another compound), the Potency result in [1], in [2], in test [4], in [6] and in test [8] was “inactive” each time.

On to `NC(=O)CF`, for which the Potency result in test [1], in test [2], in test [4] and in [6] was “inactive” throughout. Moreover, in test [7], the outcome was inactive.

Consider `CCCCCCCCn1sccc1=O`, for which the Potency in [1] is 1.95 µM (active) and 2.04 µM (active); in [2], 1.38 µM (active) and 1.82 µM (active); in test [4] it was 7.78 µM (active) and 5.13 µM (active); in test [6] it was 6.18 µM (active) and 4.57 µM (active). Also, the result in test [7] was inactive.

On to `CCCCOC(=O)CCC(=O)OCCCC`, for which the Potency result in test [1], in [4] and in test [6] was “inactive” each time. The outcome in [10] was inactive.

In the case of `CCN(C(C)=O)c1cccc(-c2ccnc3c(C#N)cnn23)c1`, the Potency result in test [1], in [2], in test [4], in test [6] and in test [8] was “inactive” in each case. In addition, the outcome in test [5] and in [7] was inactive.

For the compound `C[N+](C)(C)CCOC(=O)C(O)(c1ccccc1)c1ccccc1`, the Potency result in test [1], in [9], in [6] and in test [8] was “inactive” each time. The outcome in test [10] and in test [7] was inactive.
